Whole data set: some 33,000 sequences, median “E-score (-0.5 to 0.5)” near -0.0014, cut for the highest 2% near 0.25. Only a selection was taken, and the highest values are over-represented in it overall.
target: T1, Cad1 (UniProt P24813); test: PBM E-score (8-mer binding enrichment) (E-score (-0.5 to 0.5)); higher = stronger / more preferred TF binding; details: protein concentration: 100 nM; construct: GST-full length
T1 sequence: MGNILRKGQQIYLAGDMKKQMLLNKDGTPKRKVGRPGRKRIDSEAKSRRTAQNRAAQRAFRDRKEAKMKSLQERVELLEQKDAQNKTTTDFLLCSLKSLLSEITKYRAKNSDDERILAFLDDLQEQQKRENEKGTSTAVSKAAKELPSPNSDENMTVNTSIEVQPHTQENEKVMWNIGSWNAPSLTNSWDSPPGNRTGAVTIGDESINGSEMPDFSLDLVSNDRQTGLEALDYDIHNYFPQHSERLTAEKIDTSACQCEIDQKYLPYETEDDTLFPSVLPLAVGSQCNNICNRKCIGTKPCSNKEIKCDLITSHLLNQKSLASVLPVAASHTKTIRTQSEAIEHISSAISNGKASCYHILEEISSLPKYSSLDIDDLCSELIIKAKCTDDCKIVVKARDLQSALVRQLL
Outline: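 Bound GST-tagged yeast transcription factors, applied at about 100-200 nM to double-stranded universal all-10-mer Agilent arrays, were detected with fluorescent anti-GST. Scans were normalised with masliner. A modified Wilcoxon-Mann-Whitney statistic, the E-score, was assigned to each ungapped eight-base word pooled with its reverse complement by the Universal PBM Analysis Suite.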

Row | Sequence | PBM E-score
1 | CAGAGAGG | -0.329
2 | ACAAATAT | 0.262
3 | GACAAATC | 0.306
4 | CTATACTA | 0.0535
5 | GGCATAAC | 0.0911
6 | GGAGATCA | -0.0337
7 | CATTAGTA | 0.304
8 | GATTAACA | 0.163
9 | CTTTACTA | 0.213
10 | TATACTGA | 0.288
11 | GACCTCCC | -0.247
12 | CTCCCGCC | -0.163
13 | AAATTTAT | 0.171
14 | CGACTAAG | -0.00537
15 | CACACAGC | 0.107
16 | CGTTAGTA | 0.289
17 | ACAGGCAA | 0.0554
18 | CCTAATTA | 0.156
19 | CACACTCA | 0.194
20 | AAACTCAA | 0.163
21 | TGCGCTAA | 0.156
22 | GGCCAATA | 0.0295
23 | ATCCAGGG | -0.173
24 | ATCTGGTG | 0.0268
25 | AATGTAAT | 0.324

Row | Sequence | PBM E-score
26 | AAATAGTC | -0.0981
27 | CTTAACTC | 0.0365
28 | GGTCCGAA | 0.143
29 | CCAACTGG | 0.025
30 | AAATTACG | -0.00187
31 | ACTTATCA | 0.116
32 | AAATCGTC | 0.0296
33 | AATATTCA | 0.157
34 | CTATTAAA | 0.00283
35 | CACGCCTC | -0.0988
36 | ACTCGCGA | 0.271
37 | ACCGTGTA | 0.00454
38 | TATAAATA | 0.25
39 | ATGATGCA | 0.222
40 | ACATAATG | 0.172
41 | GTTGCTGA | 0.111
42 | AGTTAGTA | 0.0725
43 | GACTAAAA | 0.114
44 | ATAACTCC | 0.0565
45 | ACTAATTC | 0.306
46 | AGATAGAC | 0.0347
47 | ACTAATAG | 0.325
48 | AAAATGGA | 0.267
49 | ACTGTTTG | -0.0907
50 | ATTAGTGC | 0.353

Row | Sequence | PBM E-score
51 | ATTGCGCA | 0.103
52 | AATCCGGA | 0.306
53 | ATTGCCTG | 0.0283
54 | ATATTGTA | 0.0624
55 | TAATATGA | 0.133
56 | GATATGGA | 0.266
57 | AGCGCTGA | 0.258
58 | GTGACAAA | 0.229
59 | AGTAAGGG | 0.0236
60 | AACTGATA | 0.0697
61 | ATGTCTGA | 0.129
62 | ACAGCACG | -0.0152
63 | AAGCACAG | 0.0641
64 | AACACAGG | -0.0364
65 | AGATCCCT | -0.312
66 | AAACTTAT | 0.256
67 | GACTCAAA | -0.0319
68 | GTTGACAA | 0.166
69 | CTCGGATA | 0.193
70 | AGCTCGAA | 0.151
71 | ATTGTGAA | 0.0555
72 | CACCGACA | -0.0582
73 | TATATATA | 0.377
74 | CGGAACAA | 0.29
75 | ATGCATCA | 0.308

Row | Sequence | PBM E-score
76 | GCTTACGA | 0.258
77 | ATCCACTA | 0.127
78 | ACTTTGGC | -0.0521
79 | ACTATATC | 0.109
80 | CGACGTTA | 0.276
81 | AATGCATA | 0.0741
82 | GAAGCCAA | -0.183
83 | GGAAAGAA | -0.177
84 | AGCCAGAT | -0.239
85 | ATTCACGC | 0.0118
86 | AATATTAG | 0.213
87 | CGATGAAG | -0.0787
88 | CTGGCTGC | -0.0751
89 | CATTAGAA | 0.11
90 | GAATTCGC | -0.0565
91 | ACGCGCTA | 0.109
92 | ATAAGAAA | 0.209
93 | AATCTCAT | 0.0796
94 | ACACAGCG | 0.251
95 | GGCGCGCA | 0.195
96 | GTAGGAGA | -0.124
97 | CGTCAAGC | -0.0629
98 | ACAACGAA | 0.145
99 | CGAAGCTC | -0.231
100 | AGTTATAA | -0.037

Row | Sequence | PBM E-score
101 | CGAACAAA | 0.28
102 | ATGAACGG | -0.0252
103 | CGTCGACG | 0.103
104 | GATGGGTA | 0.0269
105 | ACTGCTTA | 0.132
106 | TAGTAATA | 0.371
107 | ATTTTGTC | 0.121
108 | GGTTGAGA | -0.224
109 | GATTACAC | 0.156
110 | ATGCATTA | 0.265
111 | CTTACGTC | -0.0353
112 | ATTAATGA | 0.306
113 | TAAGCTGA | 0.208
114 | AGGTACCC | -0.138
115 | AAGAGTCG | 0.0695
116 | CCCGCGGA | 0.0649
117 | CTCACGTA | -0.0707
118 | CCGACAAG | -0.0166
119 | CGTTATAA | 0.163
120 | AATAACGC | -0.0922
121 | TATTAATA | 0.339
122 | AATACTAT | -0.0768
123 | GAATGATA | 0.223
124 | GTGACTCA | -0.0941
125 | AATGCGCC | -0.00918

Row | Sequence | PBM E-score
126 | CAATTCGA | -0.0688
127 | AGAGACCT | -0.104
128 | CCCGTTCG | 0.016
129 | ACGTGCGC | 0.122
130 | AATATTGG | 0.0135
131 | ATTATTTG | 0.175
132 | ACGAAATA | 0.201
133 | CTACTTCA | -0.0482
134 | CCAGAGCA | -0.00085
135 | GTCCGTTA | 0.199
136 | CAGGTGCC | -0.0801
137 | CATCGTGC | 0.162
138 | ACGATCGT | -0.0266
139 | GATTGCAA | 0.117
140 | GTATCTTA | 0.287
141 | GGTGCTGA | -0.0741
142 | CGCGCGCA | 0.242
143 | AACGAACG | 0.0769
144 | CTATATCC | -0.0465
145 | ACTAATGA | 0.128
146 | CACACTCG | 0.0692
147 | ACTAACAT | 0.255
148 | CTTATAAA | 0.275
149 | AAAAGTGT | -0.074
150 | CGAAAAGA | 0.28

Row | Sequence | PBM E-score
151 | AGCAACCA | 0.0389
152 | CATTACTC | 0.0943
153 | AAATCGGA | 0.171
154 | GTACTTCA | 0.251
155 | CACGACTA | -0.148
156 | CCCTACCG | -0.112
157 | AACGGATG | -0.0154
158 | CAATTTGA | -0.0156
159 | ATTCTCCC | 0.115
160 | TTGACCAA | 0.0548
161 | CTTCAATC | -0.066
162 | CCAAAGGG | -0.0732
163 | AGTGCGTC | -0.0502
164 | ATGTCACG | 0.0134
165 | TATATTAA | 0.326
166 | CCTGATGA | 0.0887
167 | CAGACCCA | -0.175
168 | CTAACTGC | -0.0676
169 | CGCAGATC | 0.098
170 | ACACAGCA | 0.076
171 | GTGACTGA | 0.157
172 | CACCACAC | 0.151
